Out of some 330,000 compounds screened, about 1,300 (0.39%) were called active. Only a selection was taken, and actives are over-represented in it overall. Values without a mark were called inactive.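 How the source made its calls: active means inhibition of 50% or more; inactive means inhibition below 50%.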
Assay: NALP3 inflammasome inhibitors in reconstituted yeast, primary screen, luminescence, uHTS (AID 2825);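 further: plate controls were induced DMSO wells for no effect and uninduced yeast grown without galactose for full effect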
Conditions: Yeast reconstituted NLRP3/ASC/caspase-1, beta-gal luminescence, 24 h; at 10 µM; stronger effect = higher value

| SMILES | inhibition |
| --- | --- |
| O=C(NC1CCC(O)CC1)c1ccccc1OCc1ccc(F)cc1 (stereo not given) | 1.97% |
| COc1ccc(OCC(=O)NCCS(=O)(=O)N2CCN(c3ccc(F)cc3)CC2)cc1 | 7.19% |
| COc1cc(C(=O)N2CCN(C)CC2)cc(OC)c1OC | 9.48% |
| O=C(c1ccco1)N1CCN(C(=O)c2cc(-c3ccccc3F)no2)CC1 | -3.69% |
| Cc1cc(C(=O)OCC(=O)Nc2nccs2)c2ccccc2n1 | 10.4% |
| C=CCC1(CC=C)CCCN1C(=O)CC1C(=O)NCCN1Cc1ccccc1OC (stereo not given) | 4.65% |
| Cc1ccc(OCc2nc(C#N)c(N3CCCC3)o2)cc1 | 63% (active) |
| CCn1nc(C(=O)NNS(=O)(=O)c2cc(/C=C/C(=O)O)cc(OC)c2OC)c2ccccc2c1=O | -0.224% |
| CC(NC(=O)COC(=O)CCC(=O)c1ccc(Cl)cc1)c1ccccc1 (stereo not given) | 6.94% |
| CCSc1nc2sc3c(c2c(=O)n1-c1ccc(C)cc1)CCN(C)C3 | 58.9% (active) |
| O=C(NCc1ccc2c(c1)OCO2)c1sccc1Br | 40.9% |
| O=C(OCc1cc2ccccc2[nH]c1=O)c1cccnc1 | 11.2% |
| COc1cc(N2C(=O)CC3(CCCC3)CC2=O)cc(OC)c1OC | 3.58% |
| N#Cc1nc(Cc2cccc3ccccc23)oc1NCc1ccc2c(c1)OCO2 | 2.2% |
| COCCCNC(=O)/C=C/c1ccc(OCc2c(F)cccc2Cl)cc1 | 50.9% (active) |
| Cc1cccc(NC(=O)c2ccc([N+](=O)[O-])o2)c1 | -4.88% |
| S=C(Nc1cccc(Cl)c1)Nc1ccc2c(c1)OCCO2 | 15% |
| CCOc1ccc(N(C(=O)c2snc(C(N)=O)c2N)C(C(=O)NCC2CCCO2)c2c[nH]c3ccccc23)cc1 (stereo not given) | 10.6% |
| O=C(NCc1ccc2c(c1)OCO2)c1c(O)nc2sccn2c1=O | 56% (active) |
| N#CC1(NC(=O)COC(=O)Cc2n[nH]c(=O)c3ccccc23)CCCCC1 | 17.9% |
| Cc1ccc(C(c2sc3nc(C)nn3c2O)N2CCN(c3ccccc3)CC2)cc1 (stereo not given) | -2.77% |
| Cc1nc2sc(C(c3ccco3)N3CCC4(CC3)OCCO4)c(O)n2n1 (stereo not given) | 13.3% |
| Cc1ccc2nsnc2c1S(=O)(=O)N1CCCC1C(=O)O (stereo not given) | 14.6% |
| CCc1noc(C)c1C(=O)Nc1nc2ccc(OC)cc2s1 | 70.8% (active) |
| COc1ccc(NC(=O)COC(=O)c2ccncc2)c(OC)c1 | 18.3% |

| SMILES | inhibition |
| --- | --- |
| O=C(CCC(=O)OCc1ccc(Cl)cc1)Nc1ccccc1 | 21% |
| CC1CCN(S(=O)(=O)c2ccc3[nH]c(=O)ccc3c2)CC1 | 18.1% |
| CC(C)C(=O)Nc1ccc2oc(=O)ccc2c1 | -3.79% |
| CC(=NCc1ccc2c(c1)OCO2)C1=C(O)c2ccccc2C1=O | 57.8% (active) |
| Cc1ccc(NC(=O)O/N=C/c2cccc([N+](=O)[O-])c2)cc1 | 18.6% |
| Cc1ccc(CSc2nsc(C)c2C#N)cc1 | 63.5% (active) |
| COc1ccc(CCNS(=O)(=O)c2ccc(Cl)s2)cc1OC | 11% |
| CCc1cccc(OC2OC(CO)C(O)C(O)C2NC(C)=O)c1 (stereo not given) | -4.24% |
| COC(=O)c1cc(S(=O)(=O)NC2CCN(Cc3ccccc3)CC2)cn1C | 11.4% |
| O=[N+]([O-])c1cccc(/C=N/Nc2ncc(Br)cn2)c1 | 68.1% (active) |
| COc1ccc(S(=O)(=O)NCc2cccnc2)cc1NC(=O)c1ccc(C)cc1 | 9.95% |
| O=C(N/N=C/c1cccc([N+](=O)[O-])c1)C1CC(=O)N(c2ccc(Br)cc2)C1 (stereo not given) | 4.22% |
| CCCn1c(SCC(=O)Nc2ccc(C)c(S(=O)(=O)N3CCOCC3)c2)n[nH]c1=O | 4.23% |
| CN1CCN(C(=O)/C(=C\c2cccs2)NC(=O)c2cccs2)CC1 | 7.81% |
| CN(C)S(=O)(=O)Oc1ccccc1C(=O)Nc1ccccc1Cl | -4.11% |
| NC(=O)N1CCCC1C(=O)Nc1ccc(Cl)c(Cl)c1 (stereo not given) | -1.49% |
| CN(C)CCCNC(=O)/C=C/c1ccc(OCc2c(F)cccc2Cl)cc1 | 20.8% |
| FC(F)(F)c1cccc(NC(=S)Nc2cccc(Cl)c2)c1 | 2.63% |
| Cc1cccc(C)c1NC(=O)CCS(=O)(=O)c1cccc2nsnc12 | -0.246% |
| O=C(Nc1nnc(C2CC2)s1)c1ccccn1 | 7.63% |
| CSc1ncnc2sc(C)c(C)c12 | 11.2% |
| COc1ccc(S(=O)(=O)N2CCOC23CCN(S(=O)(=O)c2ccc([N+](=O)[O-])cc2)CC3)cc1 | 23.5% |
| CCCCCCCCCCCC(=O)O | 12.3% |
| COC(=O)CCNC(=O)c1ccc2[nH]c(C)c(C)c2c1 | -4.49% |
| N#Cc1ccc(OCc2nnc(-c3ccc([N+](=O)[O-])cc3)o2)cc1 | 20.8% |

| SMILES | inhibition |
| --- | --- |
| COc1ccc2[nH]c(C(=O)Nc3ccccc3Cl)cc2c1 | -3.34% |
| N#Cc1nc(Cc2ccccc2)oc1NCCc1ccccc1 | 53.8% (active) |
| COc1ccc(NS(=O)(=O)c2cc3c(cc2C)N(C(C)=O)CCO3)cc1 | 25.6% |
| O=C(CC(Cc1ccccc1)C(=O)O)NCCc1ccc2c(c1)OCO2 (stereo not given) | 20.5% |
| Cn1c(COc2ccc(Cl)cc2)nc2ccccc2c1=O | 35.3% |
| CC(=O)NC(CC(=O)Nc1ccc(S(=O)(=O)N2CCOCC2)cc1)c1ccccc1 (stereo not given) | 8.22% |
| O=C1C=CN2CCCC2CC1 (stereo not given) | -5.59% |
| O=C(COc1cccc(F)c1)Oc1ccc(C(=O)c2ccccc2)cc1 | -40.2% |
| CCOc1ccc(N2C(=O)CSC2=NC#N)cc1 | 11.9% |
| CCOc1ccc(C2/C(=C(/O)c3ccc4c(c3)CC(C)O4)C(=O)C(=O)N2CCCn2ccnc2)cc1 (stereo not given) | 15.6% |
| O=C(CSc1ccc(-c2ccccn2)nn1)Nc1ccccc1 | 25.6% |
| O=c1[nH]oc(O)c1-c1ncc(C(F)(F)F)cc1Cl | 6.26% |
| CCCN(CC1CC1)C(=S)NC(=O)c1ccccc1Br | 50.5% (active) |
| Fc1ccccc1-c1cc2cc3c(cc2cn1)OCO3 | 57.2% (active) |
| O=C(COc1coc(CN2CCN(c3ccccc3)CC2)cc1=O)Nc1ccccc1F | 11.8% |
| Cc1nn(CCOc2ccccc2)c(=O)n1-c1ccccc1F | -0.993% |
| Cc1ccc(NS(=O)(=O)c2cccs2)cc1S(=O)(=O)N1CCCCCC1 | 8.88% |
| O=C1CSC(=S)N1c1ccc(O)cc1 | 81.7% (active) |
| Cc1ccc(O)c(NC(=O)c2cc(-c3ccco3)on2)c1 | 56.4% (active) |
| COc1ccccc1OCc1nc2ccccc2s1 | 59.6% (active) |
| Cc1c(C(=O)OCC(=O)N2CCCC2=O)oc2ccccc12 | 28.6% |
| CC1(C)CCSC(/C=C/c2ccccc2)=N1 | 85.7% (active) |
| Cc1cccc(C(=O)OC(C)C(=O)NC2CCCc3ccccc32)c1O (stereo not given) | 11.6% |
| CCCn1nc(C(=O)N2CCCc3ccccc32)c2ccccc2c1=O | 12.6% |
| Cc1cc(C)c(C#N)c(SCc2ccc3c(c2)OCO3)n1 | 7.1% |

| SMILES | inhibition |
| --- | --- |
| Cc1cc(C)nc(NC(=O)Nc2ccccc2C(F)(F)F)n1 | 54.9% (active) |
| O=C(CN1C(=O)C2C3C=CC(C3)C2C1=O)Nc1nc(-c2ccccn2)cs1 (stereo not given) | 2.29% |
| CC(C)c1ccc(N2CC(C(=O)Nc3nccs3)CC2=O)cc1 (stereo not given) | 9.7% |
| C#CCN1CC(C)/C(=N/O)CC1C (stereo not given) | 8.21% |
| Cc1cc(Cl)nc(NC(=O)Nc2cccc(Cl)c2)n1 | 25.9% |
| Cc1csc(NC(=S)Nc2cccc(Cl)c2)n1 | 53.8% (active) |
| O=S(=O)(c1ccc(Cl)cc1)c1nc(-c2ccco2)oc1N1CCCCC1 | 22.9% |
| O=C(O)C1CCCN1C1=NS(=O)(=O)c2ccccc21 (stereo not given) | -1.91% |
| O=C(c1[nH]ncc1-c1ccc(Cl)cc1)C1CO1 (stereo not given) | 2.92% |
| O=C(Nc1ccccc1Cl)/C(Cl)=C(\Cl)S(=O)c1ccccc1 (stereo not given) | 67.4% (active) |
| CC(C)(c1ccccc1)c1ccc(OCCN)cc1 | 54.5% (active) |
| CCCCC(=O)Nc1ccccc1N1CCN(c2ccc(F)cc2)CC1 | 17.7% |
| Cc1cccc(NC(=S)NC(=O)c2ccc(Br)o2)c1 | 57.6% (active) |
| COc1cc(NC(=O)c2cc([N+](=O)[O-])ccc2Br)ccc1NC(=O)c1ccco1 | 20.7% |
| CCN(CC)CCCSc1nc2ccccc2s1 | 15.5% |
| Cc1snc(SCc2c(F)cccc2Cl)c1C#N | 18.9% |
| Oc1ccc(/C=N/Nc2ccc(C(F)(F)F)cn2)cc1O | 11.3% |
| C=CCn1c(SCC(N)=O)nnc1-c1cc2c(s1)CCC(CC)C2 (stereo not given) | 4.35% |
| Cc1ccc2[nH]c3c(=O)n(CC(=O)NCCc4ccc(Cl)cc4)ncc3c2c1 | 1.78% |
| CC(C)NC(=S)NN=C1CCCCCCCCCCC1 | 26.8% |
| CC(C)n1c(CN2CCN(Cc3ccccc3)CC2)nc2ccccc21 | 18.2% |
| COCCNC(=O)c1ccc2nc(Cc3ccc(OC)c(OC)c3)oc2c1 | 20.9% |
| O=C(Nc1ccc(Oc2ccccc2)cc1)c1ccco1 | 50.8% (active) |
| O=C(COc1ccccc1F)Nc1nc(-c2ccccn2)cs1 | 52.9% (active) |
| COc1cnn(-c2ccc([N+](=O)[O-])cc2)c(=O)c1Cl | -39.9% |
